From PubChem BioAssay (EPA / NIEHS)
Results filed as inconclusive are left out. Activity calls are given as the source filed them. The calls were made as follows, unless noted: active = hit-call score of the fitted dose curve at least 0.9, where 1 is the maximum; inconclusive = response in the unintended direction; inactive = score below 0.9.

Assays:
[1] = ATG_M_19_TRANS: Attagene TRANS-FACTORIAL HepG2 Assay for M19 Transcription Factor (Internal Marker) (AID 2282974); conditions: HepG2 Attagene TRANS-FACTORIAL M19 internal marker reporter
In short: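 Measured here: internal-marker reporter transcript from HepG2 cells transfected with MRTUs, harvested at 24 h. cDNA PCR products were 6-FAM labelled by primer extension, cut with HpaI for 2 h at 37 C, and resolved by CE.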

[2] = target: Glucocorticoid receptor (Homo sapiens) (UniProt P04150); assay: ATG_GR_TRANS: Attagene TRANS-FACTORIAL HepG2 Assay for human Glucocorticoid Receptor (GR) (AID 2282978); conditions: HepG2 Attagene TRANS GR reporter, mRNA transcription;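 also: activators score as hits since higher reporter transcript over DMSO is fitted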
Sequence of Glucocorticoid receptor (Homo sapiens) (P04150 whole entry, looked up, the tested form may be a part): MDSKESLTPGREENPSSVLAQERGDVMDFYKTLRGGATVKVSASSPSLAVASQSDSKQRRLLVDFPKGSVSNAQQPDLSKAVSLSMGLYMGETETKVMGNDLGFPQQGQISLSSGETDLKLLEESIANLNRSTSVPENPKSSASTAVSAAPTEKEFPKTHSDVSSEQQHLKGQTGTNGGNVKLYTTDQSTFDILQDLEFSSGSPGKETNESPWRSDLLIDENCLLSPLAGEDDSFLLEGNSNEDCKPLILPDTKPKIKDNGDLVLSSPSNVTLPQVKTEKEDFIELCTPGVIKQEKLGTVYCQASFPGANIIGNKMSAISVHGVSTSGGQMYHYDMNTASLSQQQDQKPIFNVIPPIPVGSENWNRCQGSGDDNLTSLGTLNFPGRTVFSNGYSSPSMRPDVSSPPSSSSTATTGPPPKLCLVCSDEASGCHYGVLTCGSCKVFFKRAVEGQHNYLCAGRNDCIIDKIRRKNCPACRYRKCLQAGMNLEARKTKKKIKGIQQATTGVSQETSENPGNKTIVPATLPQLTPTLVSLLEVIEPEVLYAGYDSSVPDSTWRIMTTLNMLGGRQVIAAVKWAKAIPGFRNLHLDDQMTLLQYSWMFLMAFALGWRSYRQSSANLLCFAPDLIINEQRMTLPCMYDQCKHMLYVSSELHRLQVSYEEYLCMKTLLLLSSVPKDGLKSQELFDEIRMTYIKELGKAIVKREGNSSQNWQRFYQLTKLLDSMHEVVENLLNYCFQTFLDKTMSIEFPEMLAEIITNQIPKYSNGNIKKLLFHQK
In short: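 Measurement of GAL4-UAS-driven reporter mRNA in human HepG2 liver cells 24 h post-dosing, using RT-PCR with fluorescent labelling and capillary electrophoresis; the transfected constructs report exogenous NR-GAL4 chimera activity, fitted upward against DMSO.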

[3] = target: Bile acid receptor (Homo sapiens) (UniProt Q96RI1); assay: ATG_FXR_TRANS: Attagene TRANS-FACTORIAL HepG2 Assay for Farnesoid X Receptor (FXR) (AID 2282979); conditions: HepG2 Attagene TRANS FXR-GAL4 reporter transcription;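 also: hits raise reporter mRNA above DMSO so AC50 marks FXR activation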
In short: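 Chimeric FXR-GAL4 activity in transiently transfected human HepG2 liver cells is scored as induction of reporter mRNA after 24 h of dosing. Detection uses RT-PCR with fluorescent labelling and capillary electrophoresis, with DMSO serving as baseline.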

[4] = target: Oxysterols receptor LXR-alpha (Homo sapiens) (UniProt Q13133); assay: ATG_LXRa_TRANS: Attagene TRANS-FACTORIAL HepG2 Assay for human Liver X Receptor alpha (LXRa) (AID 2282980); conditions: HepG2 Attagene TRANS reporter, LXRa transactivation
Sequence of Oxysterols receptor LXR-alpha (Homo sapiens) (Q13133 whole entry, looked up): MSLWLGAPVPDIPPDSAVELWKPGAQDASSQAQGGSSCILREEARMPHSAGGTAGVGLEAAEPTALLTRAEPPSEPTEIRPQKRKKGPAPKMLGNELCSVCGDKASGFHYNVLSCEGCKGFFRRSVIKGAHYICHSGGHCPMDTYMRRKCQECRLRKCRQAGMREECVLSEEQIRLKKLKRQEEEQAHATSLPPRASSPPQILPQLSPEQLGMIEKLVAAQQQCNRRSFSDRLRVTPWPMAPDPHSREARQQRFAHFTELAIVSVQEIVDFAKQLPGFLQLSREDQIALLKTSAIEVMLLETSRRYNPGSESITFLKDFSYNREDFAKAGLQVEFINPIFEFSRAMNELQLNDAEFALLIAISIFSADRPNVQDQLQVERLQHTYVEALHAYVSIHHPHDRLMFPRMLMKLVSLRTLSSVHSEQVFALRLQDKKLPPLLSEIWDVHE
In short: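 Transient HepG2 transfectants, 24 h dosing, RT-PCR/CE mRNA reporter quantitation; gain-of-signal vs DMSO.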

[5] = ATG_M_06_TRANS: Attagene TRANS-FACTORIAL HepG2 Assay for M06 Transcription Factor (Internal Marker) (AID 2282983); conditions: HepG2 Attagene TRANS M06 internal marker reporter;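 also: reporter transcript level by RT-PCR then capillary electrophoresis fluorescence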
In short: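 Human liver HepG2 cells bearing transiently transfected chimeric NR-GAL4 reporter units were treated with chemicals for 24 h. Total RNA was reverse-transcribed, reporter sequences amplified and labelled, then quantified by capillary electrophoresis. Activity was fitted upward relative to DMSO.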

[6] = target: Nuclear receptor subfamily 4 group A member 2 (Homo sapiens) (UniProt P43354); assay: ATG_NURR1_TRANS: Attagene TRANS-FACTORIAL HepG2 Assay for human Nuclear Receptor Related Protein 1 (NURR1) (AID 2282985); conditions: HepG2 Attagene TRANS reporter, mRNA readout
Sequence of Nuclear receptor subfamily 4 group A member 2 (Homo sapiens) (P43354 whole entry, looked up, the tested form may be a part): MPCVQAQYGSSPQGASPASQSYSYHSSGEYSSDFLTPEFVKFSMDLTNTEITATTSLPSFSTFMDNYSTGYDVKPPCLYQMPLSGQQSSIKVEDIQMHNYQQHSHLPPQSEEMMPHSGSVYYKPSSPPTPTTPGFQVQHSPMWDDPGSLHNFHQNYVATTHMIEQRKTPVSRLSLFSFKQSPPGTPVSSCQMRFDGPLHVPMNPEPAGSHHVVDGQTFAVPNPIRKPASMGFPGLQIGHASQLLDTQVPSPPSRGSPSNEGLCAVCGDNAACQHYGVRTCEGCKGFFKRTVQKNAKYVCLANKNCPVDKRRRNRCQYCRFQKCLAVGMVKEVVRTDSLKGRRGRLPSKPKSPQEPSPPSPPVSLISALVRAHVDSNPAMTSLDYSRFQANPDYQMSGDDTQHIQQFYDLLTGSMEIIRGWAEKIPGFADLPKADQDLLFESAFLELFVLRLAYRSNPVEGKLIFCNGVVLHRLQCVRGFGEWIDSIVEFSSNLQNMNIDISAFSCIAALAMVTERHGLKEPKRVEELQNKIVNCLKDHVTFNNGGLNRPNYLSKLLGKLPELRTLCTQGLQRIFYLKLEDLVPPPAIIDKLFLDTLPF
In short: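 Measures transcriptional activation by an exogenous NR-Gal4 chimera in transfected HepG2 liver cells. After 24 h, reporter RNA is reverse-transcribed, amplified and resolved by capillary electrophoresis; DMSO defines baseline.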

[7] = target: human Peroxisome Proliferator-activated Receptor delta (PPARd), PPARD (gene 5467) (UniProt Q03181); assay: ATG_PPARd_TRANS: Attagene TRANS-FACTORIAL HepG2 Assay for human Peroxisome Proliferator-activated Receptor delta (PPARd) (AID 2283002)
Sequence of human Peroxisome Proliferator-activated Receptor delta (PPARd), PPARD (gene 5467) (Q03181 whole entry, looked up, the tested form may be a part): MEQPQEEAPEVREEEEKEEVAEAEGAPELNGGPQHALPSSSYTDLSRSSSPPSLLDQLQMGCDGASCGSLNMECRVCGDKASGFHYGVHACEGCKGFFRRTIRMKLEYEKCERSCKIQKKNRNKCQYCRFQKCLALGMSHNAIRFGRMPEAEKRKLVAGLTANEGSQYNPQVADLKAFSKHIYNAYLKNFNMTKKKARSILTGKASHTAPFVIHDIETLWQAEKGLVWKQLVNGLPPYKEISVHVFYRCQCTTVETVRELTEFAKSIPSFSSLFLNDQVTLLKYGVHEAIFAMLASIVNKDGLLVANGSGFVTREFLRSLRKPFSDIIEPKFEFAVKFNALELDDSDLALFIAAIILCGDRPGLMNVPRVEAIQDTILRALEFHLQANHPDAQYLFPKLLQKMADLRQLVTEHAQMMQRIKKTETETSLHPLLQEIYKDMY
In short: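 Read-out is induced reporter mRNA, quantified by RT-PCR with fluorescent labelling and capillary electrophoresis after 24 h dosing. Cells are HepG2 transiently carrying multiple GAL4-UAS reporter units driven by exogenous NR-GAL4 chimeras; DMSO serves as baseline.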

[8] = target: human RAR-related Orphan Receptor gamma (RORg), RORC (gene 6097) (UniProt P51449); assay: ATG_RORg_TRANS: Attagene TRANS-FACTORIAL HepG2 Assay for human RAR-related Orphan Receptor gamma (RORg) (AID 2283011)
Sequence of human RAR-related Orphan Receptor gamma (RORg), RORC (gene 6097) (P51449 whole entry, looked up, the tested form may be a part): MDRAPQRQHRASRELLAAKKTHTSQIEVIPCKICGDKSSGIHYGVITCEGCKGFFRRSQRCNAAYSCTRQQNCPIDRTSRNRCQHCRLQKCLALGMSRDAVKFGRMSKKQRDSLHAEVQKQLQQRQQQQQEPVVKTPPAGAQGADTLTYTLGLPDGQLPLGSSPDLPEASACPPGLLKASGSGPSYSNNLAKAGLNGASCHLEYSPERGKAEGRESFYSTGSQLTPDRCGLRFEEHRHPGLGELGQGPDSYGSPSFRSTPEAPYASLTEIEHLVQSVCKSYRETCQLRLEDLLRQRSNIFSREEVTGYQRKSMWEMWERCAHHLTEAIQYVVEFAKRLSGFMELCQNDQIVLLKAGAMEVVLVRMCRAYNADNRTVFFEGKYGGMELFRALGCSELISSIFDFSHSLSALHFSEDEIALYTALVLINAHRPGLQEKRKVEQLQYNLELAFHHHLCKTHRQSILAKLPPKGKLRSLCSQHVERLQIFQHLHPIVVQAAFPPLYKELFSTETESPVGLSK
In short: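 Activity is scored as increase in GAL4-UAS reporter mRNA over DMSO, detected by fluorescent RT-PCR and capillary electrophoresis in HepG2 cells transiently expressing a RORg-Gal4 chimera, 24 h after dosing.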

[9] = target: human Vitamin D Receptor (VDR), VDR (gene 7421) (UniProt P11473); assay: ATG_VDR_TRANS: Attagene TRANS-FACTORIAL HepG2 Assay for human Vitamin D Receptor (VDR) (AID 2283022)
Sequence of human Vitamin D Receptor (VDR), VDR (gene 7421) (P11473 whole entry, looked up, the tested form may be a part): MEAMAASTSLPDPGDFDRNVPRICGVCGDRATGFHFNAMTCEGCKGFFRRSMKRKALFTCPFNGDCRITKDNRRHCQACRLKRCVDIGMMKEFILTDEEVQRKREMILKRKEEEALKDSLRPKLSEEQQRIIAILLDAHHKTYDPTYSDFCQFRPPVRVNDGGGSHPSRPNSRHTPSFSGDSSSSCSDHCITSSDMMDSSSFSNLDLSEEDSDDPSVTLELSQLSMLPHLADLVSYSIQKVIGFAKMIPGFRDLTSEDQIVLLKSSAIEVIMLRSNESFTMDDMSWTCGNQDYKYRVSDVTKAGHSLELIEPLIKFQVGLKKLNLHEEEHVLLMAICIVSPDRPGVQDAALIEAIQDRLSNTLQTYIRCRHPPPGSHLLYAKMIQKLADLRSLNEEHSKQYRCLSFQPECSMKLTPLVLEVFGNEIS
In short: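 Fluorescence of labelled reporter cDNA fragments, resolved by capillary electrophoresis, gives mRNA induction after 24 h treatment of HepG2 cells carrying transfected Gal4-fusion reporter units. Activity is fitted in the positive direction with DMSO as baseline.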

[10] = TOX21_p53_BLA_p4_viability: Viability Assessment in the Tox21 HCT-116 p53 Agonism Beta-lactamase Assay, Phase 4 (AID 2283597);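 also: hits lower the luminescence signal meaning cytotoxicity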
In short: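 Viability is taken as cellular ATP: after 16 h compound exposure of HCT116 cells and a 2 h room-temperature CCF4-AM substrate step, CellTiter-Glo reagent is added and luminescence is measured 30 min later.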

[11] = ATG_VDRE_CIS: Attagene CIS-FACTORIAL HepG2 Assay for human Vitamin D Receptor Element (VDRE) (AID 2282968; active = hit-call score of the fitted dose curve at least 0.9, where 1 is the maximum; inactive = score below 0.9); conditions: HepG2 VDRE cis-reporter transcription, actives raise or lower the signal
In short: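 Measures endogenous factor activity through cis-element-driven reporter transcripts in transiently transfected HepG2. Cells are treated 24 h; reporter mRNA is quantified by RT-PCR and capillary electrophoresis; fitting is bidirectional.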

[12] = target: human Thyroid Receptor alpha (THRa1), THRA (gene 7067) (UniProt P10827); assay: ATG_THRa1_TRANS: Attagene TRANS-FACTORIAL HepG2 Assay for human Thyroid Receptor alpha (THRa1) (AID 2283014)
In short: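 First, HepG2 cells receive multiple GAL4-UAS reporter units and the chimeric receptor. They are then dosed for 24 h, after which RNA is reverse-transcribed, amplified, labelled, HpaI-cut and sized by capillary electrophoresis; gain relative to DMSO is scored.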

[13] = target: Nuclear receptor subfamily 1 group I member 3 (Homo sapiens) (UniProt Q14994); assay: ATG_CAR_TRANS: Attagene TRANS-FACTORIAL HepG2 Assay for human Constitutive Androstane Receptor (CAR) (AID 2282969); conditions: HepG2 Attagene TRANS-FACTORIAL CAR reporter;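 also: activators raise reporter mRNA above DMSO so AC50 marks induction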
Sequence of Nuclear receptor subfamily 1 group I member 3 (Homo sapiens) (Q14994 whole entry, looked up, the tested form may be a part): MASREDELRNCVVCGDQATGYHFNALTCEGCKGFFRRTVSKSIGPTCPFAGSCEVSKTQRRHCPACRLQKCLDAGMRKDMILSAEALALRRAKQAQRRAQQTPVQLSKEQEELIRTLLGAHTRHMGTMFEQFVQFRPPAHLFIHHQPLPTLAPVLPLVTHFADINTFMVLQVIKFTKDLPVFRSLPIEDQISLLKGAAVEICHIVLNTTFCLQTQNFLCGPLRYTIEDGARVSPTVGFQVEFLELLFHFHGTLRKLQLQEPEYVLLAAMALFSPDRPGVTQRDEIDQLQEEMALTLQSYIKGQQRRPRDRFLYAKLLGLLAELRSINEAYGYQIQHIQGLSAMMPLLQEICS
In short: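 Signal is reporter mRNA induction relative to DMSO, measured 24 h after dosing by RT-PCR with fluorescent primer extension and capillary electrophoresis. Human HepG2 liver cells carried transiently transfected chimeric NR-Gal4/GAL4-UAS reporter constructs.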

[14] = ATG_GAL4_TRANS: Attagene TRANS-FACTORIAL HepG2 Assay for GAL4 (Internal Marker) (AID 2282976); conditions: HepG2 Attagene TRANS GAL4 internal marker reporter
In short: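 Fluorescence from capillary electrophoresis of labelled RT-PCR products quantifies reporter mRNA induction after 24 h dosing of HepG2 cells carrying transfected GAL4-UAS reporter transcription units. Vehicle DMSO serves as baseline.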

[15] = target: Oxysterols receptor LXR-beta (Homo sapiens) (UniProt P55055); assay: ATG_LXRb_TRANS: Attagene TRANS-FACTORIAL HepG2 Assay for human Liver X Receptor beta (LXRb) (AID 2282981); conditions: HepG2 Attagene TRANS GAL4-LXRb reporter, mRNA
Sequence of Oxysterols receptor LXR-beta (Homo sapiens) (P55055 whole entry, looked up, the tested form may be a part): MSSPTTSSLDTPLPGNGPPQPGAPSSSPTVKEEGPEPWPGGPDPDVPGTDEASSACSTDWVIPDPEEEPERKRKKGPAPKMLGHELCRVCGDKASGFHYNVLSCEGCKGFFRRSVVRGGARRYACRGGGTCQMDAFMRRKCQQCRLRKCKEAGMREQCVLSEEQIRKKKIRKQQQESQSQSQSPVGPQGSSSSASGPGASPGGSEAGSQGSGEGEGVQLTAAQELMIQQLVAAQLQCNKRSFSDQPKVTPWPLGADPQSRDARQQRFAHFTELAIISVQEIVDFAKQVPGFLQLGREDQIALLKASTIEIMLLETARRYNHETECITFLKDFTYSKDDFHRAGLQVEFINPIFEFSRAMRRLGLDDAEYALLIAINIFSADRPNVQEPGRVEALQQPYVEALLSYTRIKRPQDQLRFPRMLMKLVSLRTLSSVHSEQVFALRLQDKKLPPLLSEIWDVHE
In short: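 After 24 h of chemical treatment, transfected HepG2 cells yield total RNA; reporter cDNA is PCR-amplified, FAM-labelled, HpaI-cut and run on capillary electrophoresis. Signal reflects chimeric LXRb-Gal4 activity on GAL4-UAS reporters.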

[16] = CCTE_Harrill_HTTr_Viability_MCF7: CCTE's 6-hour Cell Viability Assessment for the High-Throughput Transcriptomics (HTTr) Platform, in MCF-7 cells cultured in DMEM + 10% fetal bovine serum, Harrill Lab (AID 2284010; active = hit-call score of the fitted dose curve at least 0.9, where 1 is the maximum; inactive = score below 0.9)
In short: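 Eight-point concentration series, six-hour exposure. Propidium iodide exclusion imaged to assess membrane integrity as a cytotoxicity readout; bidirectional fitting was done with DMSO as negative control and activity baseline.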

[17] = CCTE_Harrill_HTTr_Apoptosis_MCF7: CCTE's 6-hour Apoptosis Assessment for the High-Throughput Transcriptomics (HTTr) Platform, in MCF-7 cells cultured in DMEM + 10% fetal bovine serum, Harrill Lab (AID 2284011; active = hit-call score of the fitted dose curve at least 0.9, where 1 is the maximum; inactive = score below 0.9)
In short: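 Cells are dosed with test chemicals at eight concentrations and imaged 6 hours later for caspase-3/7 activity using a green fluorogenic detection reagent. Activity is fitted in both directions against DMSO controls.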

[18] = target: human RAR-related Orphan Receptor beta (RORb), RORB (gene 6096) (UniProt Q92753); assay: ATG_RORb_TRANS: Attagene TRANS-FACTORIAL HepG2 Assay for human RAR-related Orphan Receptor beta (RORb) (AID 2283010)
Sequence of human RAR-related Orphan Receptor beta (RORb), RORB (gene 6096) (Q92753 whole entry, looked up, the tested form may be a part): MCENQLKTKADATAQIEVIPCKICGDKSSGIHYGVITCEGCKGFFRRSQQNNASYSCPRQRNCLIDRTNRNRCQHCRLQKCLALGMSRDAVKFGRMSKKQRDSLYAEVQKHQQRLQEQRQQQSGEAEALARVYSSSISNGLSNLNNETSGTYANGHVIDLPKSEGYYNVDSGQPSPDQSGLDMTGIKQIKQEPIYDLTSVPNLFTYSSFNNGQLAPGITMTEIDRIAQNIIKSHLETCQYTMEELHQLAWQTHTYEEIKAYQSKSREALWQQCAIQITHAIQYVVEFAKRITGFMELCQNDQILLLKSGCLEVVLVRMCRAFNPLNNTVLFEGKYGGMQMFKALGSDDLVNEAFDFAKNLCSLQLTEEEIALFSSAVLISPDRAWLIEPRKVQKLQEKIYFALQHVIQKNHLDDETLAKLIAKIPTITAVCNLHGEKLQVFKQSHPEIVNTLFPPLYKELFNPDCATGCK
In short: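 Multiplexed transcription-factor reporter assay: HepG2 cells transiently carrying NR-Gal4/GAL4-UAS constructs, 24 h treatment, mRNA quantified by RT-PCR plus capillary electrophoresis fluorescence; activity scored as induction over DMSO.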

[19] = target: Peroxisome proliferator-activated receptor gamma (Homo sapiens) (UniProt P37231); assay: ATG_PPARg_TRANS: Attagene TRANS-FACTORIAL HepG2 Assay for human Peroxisome Proliferator-activated Receptor-gamma (PPARg) (AID 2283007)
Sequence of Peroxisome proliferator-activated receptor gamma (Homo sapiens) (P37231 whole entry, looked up): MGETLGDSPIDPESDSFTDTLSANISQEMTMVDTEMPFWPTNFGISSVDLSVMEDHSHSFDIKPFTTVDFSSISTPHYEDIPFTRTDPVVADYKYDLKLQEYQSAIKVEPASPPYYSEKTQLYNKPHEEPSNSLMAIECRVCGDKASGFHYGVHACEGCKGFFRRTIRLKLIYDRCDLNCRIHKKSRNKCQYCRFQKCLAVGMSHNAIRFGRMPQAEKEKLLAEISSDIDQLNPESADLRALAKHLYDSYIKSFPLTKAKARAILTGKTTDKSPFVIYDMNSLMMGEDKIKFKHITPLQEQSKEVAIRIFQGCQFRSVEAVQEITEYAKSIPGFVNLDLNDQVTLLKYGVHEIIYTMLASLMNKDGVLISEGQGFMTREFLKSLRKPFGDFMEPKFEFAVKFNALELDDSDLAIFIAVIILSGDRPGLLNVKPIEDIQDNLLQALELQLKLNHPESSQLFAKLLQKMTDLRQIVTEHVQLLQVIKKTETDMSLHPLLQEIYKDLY
In short: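 Multiplexed reporter transcription units in HepG2, 24 h dosing, reporter transcripts quantified by fluorescent RT-PCR and capillary electrophoresis. Increase over DMSO scored.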

[20] = ATG_NF_kB_CIS: Attagene CIS-FACTORIAL HepG2 Assay for human Nuclear Factor Kappa B (NF-kB) (AID 2282991; active = hit-call score of the fitted dose curve at least 0.9, where 1 is the maximum; inactive = score below 0.9); conditions: HepG2 Attagene cis-factorial NF-kB reporter mRNA; actives raise or lower the signal
In short: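 HepG2, transient multi-reporter transfection, cis promoter elements (endogenous TFs). 24 h exposure. Total RNA → RT → PCR → 6-FAM label → HpaI → CE. Gain/loss vs DMSO.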

Measured: AC50

CCCCCCCCCC/C=C/C1CC(=O)OC1=O (stereo unspecified)
inactive: [1] | [2] | [3] | [4] | [5] | [6] | [7] | [8] | [9] | [10]

COC(=O)/C=C\C(=O)OC
inactive: [2] | [4] | [6] | [7] | [12] | [9]
active: [11] 49.6 µM

O=C(O)Cc1c[nH]c2ccccc12
inactive: [11] | [13] | [1] | [14] | [2] | [3] | [4] | [15] | [6] | [12] | [10] | [16] | [17]

CC/C=C\CCO
inactive: [1] | [2] | [15] | [5] | [18] | [8] | [16] | [17]

CC[N+](CC)(CC(=O)Nc1c(C)cccc1C)Cc1ccccc1
inactive: [1] | [14] | [4] | [6] | [19] | [18]

CCCCOC(=O)COc1ccc(Cl)cc1Cl
inactive: [13] | [1] | [19] | [18] | [9] | [10]

NCc1ccccc1
inactive: [13] | [1] | [14] | [2] | [15] | [8] | [10] | [16] | [17]

Cc1cc(C)c(S(=O)(=O)O)cc1N=Nc1cc(S(=O)(=O)O)c2ccccc2c1O
inactive: [13] | [14] | [4] | [15] | [5] | [19] | [8] | [12] | [9]

O=S(=O)(O)c1cccc2ccccc12
inactive: [7] | [19] | [8] | [12]

CCCCCC1CCCC(=O)O1 (stereo unspecified)
inactive: [11] | [13] | [1] | [14] | [2] | [3] | [4] | [7] | [19] | [9] | [10]

COc1c2occc2cc2ccc(=O)oc12
active: [11] 53.7 µM
inactive: [14] | [3] | [5] | [7] | [18] | [12] | [10] | [16] | [17]

c1cc[c]([Bi]([c]2ccccc2)[c]2ccccc2)cc1
active: [6] 37.9 µM
inactive: [11] | [13] | [14] | [15] | [5] | [20] | [9]

CNC(=C[N+](=O)[O-])NCCSCc1csc(CN(C)C)n1
inactive: [13] | [1] | [14] | [4] | [15] | [10] | [16] | [17]

c1cc(N(CC2CO2)CC2CO2)ccc1Cc1ccc(N(CC2CO2)CC2CO2)cc1 (stereo unspecified)
active: [11] 3.66 µM | [6] 70.9 µM
inactive: [1] | [14] | [2] | [3] | [4] | [20] | [7] | [19] | [9] | [10]
